Nrf2 block: Nrf2 qHTS screen for inhibitors. AID 504444, 2011. A549 ARE-Fluc reporter, luciferase luminescence, 18-24 h. Potency, µM (titrated, usually from 46 µM), usual class: inhibitors. 2.1% of 360,000 active; also: nearly all actives have a fitted effect of over 60% in size
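Cells were seeded and rested 2 h, then exposed to compounds for 18-24 h. CellTiter-Fluor was read first as a viability measure. BugLite was added 15 min before the final luminescent read of ARE-luciferase activity in A549 cells.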
Rango release inh: qHTS Assay for Inhibitors of RanGTP induced Rango (Ran-regulated importin-beta cargo) - Importin beta complex dissociation. Snurportin-1 (Homo sapiens) + GTP-binding nuclear protein Ran (Homo sapiens) + Importin …. Biochemical FRET Rango-importin beta, RanGTP-induced dissociation. Potency, µM (titrated, usually from 46.1 µM). 0.071% of 340,000 active. AID 540253, 2011; calls by dose curve; also: nearly all actives have a fitted effect of over 45% in size
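Two FRET readings bracket the reaction: one 5 min after compound meets Rango–importin beta, another 45 min after RanGTP-RCC1 (0.6 uM Ran, 0.2 uM RCC1, 2 mM GTP) is added. Only the second defines inhibition.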
A549 tox: Nrf2 qHTS screen for inhibitors: counterscreen for cytotoxicity; A549 ARE-Fluc cells, CellTiter-Fluor viability, 18-24 h; Potency, µM (top dose mostly 46 µM), usual class: inhibitors; 0.16% of 390,000 active; AID 504648, 2011
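A549 ARE_Fluc cells in 5% FBS OPTI-MEM were exposed to compounds in concentration-response for 18-24 h at 37 deg C. Viability was read by CellTiter-Fluor fluorescence (Ex 405/Em 525) after 30 min, before the luciferase read.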
Nrf2 ARE act: qHTS of Nrf2 Activators; AID 624171, 2012; 0.31% of 410,000 active; AREc32 ARE-luciferase reporter (MCF7-derived line), luminescence, 24 h; Potency, µM (series often up to 46.1 µM), hits mostly activators; also: nearly all actives have a fitted effect of over 65% in size
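Nrf2 activation is followed as ARE-luciferase induction in the AREc32 line after one day of compound treatment; luminescence is read with Steady-Glo.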
Rango complex inh: qHTS Assay for Inhibitors of Rango (Ran-regulated importin-beta cargo) - Importin beta complex formation; Importin subunit beta-1 (Homo sapiens), Q14974; Rango CFP/YFP FRET sensor + importin beta, 45 min; Potency, µM (doses to about 92.2 µM); 0.031% of 340,000 active; calls by dose curve; also: nearly all actives have a fitted effect of over 15% in size
Target sequence (Q14974 whole entry, looked up): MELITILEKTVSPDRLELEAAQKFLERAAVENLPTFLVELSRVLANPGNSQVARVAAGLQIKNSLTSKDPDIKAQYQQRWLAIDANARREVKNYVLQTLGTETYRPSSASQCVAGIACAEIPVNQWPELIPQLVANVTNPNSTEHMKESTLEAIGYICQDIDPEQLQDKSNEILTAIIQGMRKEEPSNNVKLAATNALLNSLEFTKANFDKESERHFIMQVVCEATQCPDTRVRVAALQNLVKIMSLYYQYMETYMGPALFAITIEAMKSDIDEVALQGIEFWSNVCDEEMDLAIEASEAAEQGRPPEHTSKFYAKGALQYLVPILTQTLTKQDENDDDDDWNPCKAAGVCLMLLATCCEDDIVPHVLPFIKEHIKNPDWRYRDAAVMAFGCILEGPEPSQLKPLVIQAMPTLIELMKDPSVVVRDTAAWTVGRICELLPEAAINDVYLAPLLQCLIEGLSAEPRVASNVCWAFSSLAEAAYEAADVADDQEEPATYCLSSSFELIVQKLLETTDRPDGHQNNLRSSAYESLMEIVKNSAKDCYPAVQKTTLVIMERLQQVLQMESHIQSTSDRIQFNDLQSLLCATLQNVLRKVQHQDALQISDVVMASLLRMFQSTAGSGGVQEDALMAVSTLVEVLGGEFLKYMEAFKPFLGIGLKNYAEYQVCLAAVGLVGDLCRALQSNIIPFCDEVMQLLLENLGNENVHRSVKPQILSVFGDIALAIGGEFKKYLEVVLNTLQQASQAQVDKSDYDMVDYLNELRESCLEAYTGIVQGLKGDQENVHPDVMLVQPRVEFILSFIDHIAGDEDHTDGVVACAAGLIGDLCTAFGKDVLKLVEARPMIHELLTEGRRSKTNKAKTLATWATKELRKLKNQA
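FRET biosensor (snurportin 1 IBB flanked by EYFP and cerulean), 50 nM, with compound 5 min, then 0.125 microM importin beta in PBS, 1 mM DTT, 0.02% Tween-20, 0.1% BSA. CFP/YFP ratio read after 45 min at room temperature; pre-read flags interference.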
Large screens that a line does not name were inactive. A selection: hits, their analogues and other compounds. The true share with any hit is near 2.3%. Unless noted, calls follow the shape of the dose curve; as a rule, active = well fitted curve in the direction sought with a large enough effect; inconclusive = small, poorly fitted or top-dose-only effect, or another doubt; inactive = no such curve, though single readings can be large; an effect the other way counts as inactive or inconclusive.

CCCOc1ccc(-c2nonc2NC(=O)c2oc3ccc(C)cc3c2C)cc1OCCC	none (no result: Rango release inh, Rango complex inh)
CC(C)CNC(=O)COc1ccc(Sc2ccc(OCC(=O)NCC(C)C)cc2)cc1	Nrf2 block inconclusive
Cc1ccc(Nc2nc(C(=O)NCc3ccco3)cs2)cc1	Nrf2 block 9.2µM (no result: A549 tox)
CCc1ccc(NC(=O)c2ccc3[nH]c(C)c(C)c3c2)cc1	Nrf2 block inconclusive (no result: Rango release inh, Rango complex inh)
Cc1cc(NC(=O)COC(=O)C(Nc2ccc(C(F)(F)F)cc2Cl)C(C)C)no1 (centres undefined)	Nrf2 block 23µM, A549 tox 23µM
CN(C)C(CNC(=O)c1cc(S(=O)(=O)N(C)Cc2ccccc2)ccc1Cl)c1ccco1 (centres undefined)	Nrf2 block 15µM
CCCOc1ccc(C(=O)Nc2cccnc2)cc1	none
Cc1cc(C)cc(N2C(=O)CC(c3ccc(C(F)(F)F)cc3)C3=C2COC3=O)c1 (centres undefined)	none (no result: Rango release inh, Rango complex inh)
CCC1CCCCN1CCCCOc1cccc(Cl)c1 (centres undefined)	none
COC(=O)Cc1ccc(OC2(C)CCN(Cc3ccccc3OC(F)F)C2)cc1 (centres undefined)	none (no result: Nrf2 block, Rango release inh, A549 tox, Rango complex inh)
CCc1ccc(-c2csc(NC(=O)C3CCCO3)c2C(=O)OC(C)C)cc1 (centres undefined)	Nrf2 block inconclusive
CC(C)C(=O)Nc1nnc(-c2ccco2)s1	Nrf2 ARE act 10µM
COc1cc(/C=C2\SC(=O)N(c3ccc(Cl)cc3)C2=O)cc([N+](=O)[O-])c1O	Nrf2 block inconclusive, A549 tox 16µM, Rango complex inh inconclusive
COc1ccc(C(=O)N2CCN(c3nc4ccccc4o3)CC2)cc1OC	Nrf2 block 18µM, Rango release inh inconclusive
COc1ccc(OC)c(-c2nn(-c3ccccc3)cc2C(=O)N2CCc3ccccc3C2)c1	Nrf2 block inconclusive, A549 tox inconclusive
COc1ccc(-c2nc(CSCC(=O)N3CCN(c4cccc(C)c4C)CC3)c(C)o2)cc1OC	none (no result: Nrf2 block, Rango release inh, Rango complex inh)
CC(C)Sc1nc(N2CCOCC2)c2c3c(sc2n1)COC(C)(C)C3	Nrf2 block 14.6µM (no result: A549 tox)
O=C(CCl)N1N=C(c2cccs2)CC1c1ccco1 (centres undefined)	Nrf2 block inconclusive
Cc1c(C(=O)NCc2cccc(Br)c2)oc2ccc3c(c12)C(=O)CC(C)(C)O3	Nrf2 block inconclusive (no result: Rango release inh, Rango complex inh)
O=C(COc1ccccc1Cl)Nc1ccc(CN2CCOCC2)cc1	Nrf2 block 23µM
CN(C)C1CCN(Cc2cc(COCc3ccccc3)c3cccnc3c2O)C1 (centres undefined)	Nrf2 block 20.6µM
Cc1ccc(C(=O)/C=C/c2ccccc2[N+](=O)[O-])cc1	Nrf2 block inconclusive
CCOC(=O)c1c(Nc2cccc(C)c2)nnc(-c2ccccc2)c1-c1ccccc1	Nrf2 block 18µM (no result: Rango release inh, Rango complex inh)
COc1cccc(CNC(=O)c2c(C)nn(-c3cccc(C)c3)c2-n2cccc2)c1	Nrf2 block inconclusive (no result: Rango release inh, Rango complex inh)
Cc1ccc(NC(=O)COc2ccccc2C(N)=O)cc1S(=O)(=O)N1CCCCCC1	Nrf2 block 5.2µM, A549 tox inconclusive
C[C@H](CO)N1C[C@H](C)[C@@H](CN(C)Cc2ccc(Cl)c(Cl)c2)Oc2c(NC(=O)C3CC3)cccc2C1=O	Nrf2 block inconclusive, A549 tox inconclusive
O=C(CCS(=O)(=O)c1ccc(F)cc1)Nc1nc(-c2ccncc2)cs1	Nrf2 ARE act 16µM
COc1ccccc1NC1=Nc2cccc3cccc1c23	A549 tox 26µM
O=C(C1CCN(S(=O)(=O)c2ccc(-n3cnnn3)cc2)CC1)N1CCN(c2ccccc2)CC1	none
CC(/C=N/NC(=O)CSc1nc(C)cc(C)n1)=C\c1ccccc1	Rango complex inh inconclusive
Cc1ccc(S(=O)(=O)c2ccc([N+](=O)[O-])cn2)cc1	Nrf2 block inconclusive
CC(=O)c1sc2nc(-c3cccs3)ccc2c1N	Nrf2 block inconclusive, Rango release inh inconclusive, Nrf2 ARE act 13µM, Rango complex inh inconclusive
Cc1sc(NC(=O)c2ccco2)c(CN2CCCCC2)c1C	Nrf2 ARE act 8.9µM
Cc1cccc(CCn2c(=O)c3ccccc3n(Cc3cccc(F)c3)c2=O)c1	none (no result: Rango release inh, Rango complex inh)
O=[N+]([O-])c1ccc(Cl)c(/C=N/N2CCN(c3ccccc3)CC2)c1	Nrf2 ARE act 13µM
Cc1cc(C)cc(OCC(O)CN2CCC(CN3C(=O)c4cccc5cccc(c45)C3=O)CC2)c1 (centres undefined)	Nrf2 block 18µM, A549 tox inconclusive
CCOc1ccc(S(=O)(=O)N2CCC(C(=O)N3CCCCCC3)CC2)cc1C	Nrf2 block 18µM
CCN(CC)S(=O)(=O)c1cccc(NC(=O)CCNC(=O)c2ccc([N+](=O)[O-])cc2)c1	Nrf2 block 23.1µM
COC(=O)/C(C#N)=C/c1c(N2CCN(c3ccccc3)CC2)nc2ccccn2c1=O	none
CCc1ccc(C(=O)c2cn(Cc3ccccc3)c3cc(OC)c(OC)cc3c2=O)cc1	Nrf2 block inconclusive, A549 tox 20.6µM (no result: Rango release inh, Rango complex inh)
C=CCn1c2ccccc2c2nnc(SCCN3CCCCC3)nc21	none
CCC(=O)N1CCc2cc(S(=O)(=O)NCCC(=O)N3CCN(c4cccc(C)c4)C(C)C3)ccc21 (centres undefined)	Nrf2 block 18µM
CC(=O)c1ccc(NC(=O)N2CCN(c3cccc(Cl)c3)CC2)cc1	Nrf2 block 9.2µM
CCCNc1nc2c(c(=O)n(C)c(=O)n2C)n1CCCc1ccccc1	Nrf2 block inconclusive
Cc1ccc(NC(=O)COc2cccc(C)c2C)cc1S(=O)(=O)N1CCCCCC1	Nrf2 block 26µM
COc1cccc2[nH]c3c(N4CCC5(CC4)OCCO5)ncnc3c12	none
COc1ccc2c(c1OC)C(=O)N(c1cccc(/C=C/C(=O)O)c1)C2	Nrf2 block 16µM
O=C(Nc1ccc(F)c(F)c1)c1cc(S(=O)(=O)NCc2ccc3c(c2)OCO3)ccc1F	none (no result: Nrf2 block, Rango release inh, Rango complex inh)
O=c1c2[nH]c3ccsc3c2cnn1Cc1ccccc1F	none (no result: Rango release inh, Nrf2 ARE act, Rango complex inh)
CCc1nnc(N2CCN(c3ncnc4c3oc3ccccc34)CC2)s1	Nrf2 block 10.3µM
O=C(COc1ccc(-c2nnc(N3CCCCC3)c3ccccc23)cc1)N1CCCCC1	Nrf2 block inconclusive

Screening results: PubChem BioAssay, National Center for Advancing Translational Sciences (NCATS)
